Data reported in PubChem BioAssay (EPA / NIEHS).
Records with an inconclusive call do not appear. The source made the active and inactive calls. The calls were made as follows: active = hit-call score of the fitted dose curve at least 0.9, where 1 is the maximum; inconclusive = response in the unintended direction; inactive = score below 0.9.

Experiment: Tanguay_ZF_120hpf_CFIN_legacy: (Legacy) Oregon State University Tanguay Lab 120 Hour Post-fertilization zebrafish Assay for Caudal Fin Malformation (AID 2283649)
Outline: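 Dechorionated 5D wild-type zebrafish, static exposure 6–120 hpf, 28C, sealed and dark, 0.64% v/v DMSO final. Binary fin-malformation call at 120 hpf, brightfield; gain of signal vs DMSO baseline.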

| SMILES | outcome |
| --- | --- |
| CCCCCCCCCCCCCCCC | inactive |
| Cc1ccc(C)c(O)c1C | inactive |
| CNCc1cc(F)ccc1Oc1ccc(Cl)c(Cl)c1 | inactive |
| Cc1ccc(C(C)C)c(O)c1 | inactive |
| NCC1(Cc2noc(=O)[nH]2)CCCCC1 | inactive |
| NS(=O)(=O)c1cc2c(cc1Cl)NCNS2(=O)=O | inactive |
| Oc1ccc2ccccc2c1N=Nc1ccccc1 | inactive |
| Nc1ccc(S(=O)(=O)c2ccc(N)cc2)cc1 | inactive |
| Nc1ccccc1N | inactive |
| CN[C@H]1CC[C@@H](c2ccc(Cl)c(Cl)c2)c2ccc(S(N)(=O)=O)cc21 | inactive |
| CC1=C(/C=C/C(C)=C/C=C/C(C)=C/CO)C(C)(C)CCC1 | inactive |
| CC(CO)OC(C)CO (configuration not stated) (tested in a mixture with another compound) | inactive |
| CCCCCCCCCCCCCO | inactive |
| CC1(C)NC(=O)NC1=O | inactive |
| COc1ccc(C)cc1N | inactive |
| Nc1ccc2c(c1)C(=O)c1ccccc1C2=O | inactive |
| Cc1ccc(Cl)cc1 | inactive |
| NC(=O)Cn1c(=O)cc(CCN2CCN(c3nccc4sccc34)CC2)c2ccc(F)cc21 | inactive |
| CCCCCCCCCCCC(=O)OC | inactive |
| C[C@]12C=CC(=O)C=C1CC[C@@H]1[C@@H]2C(=O)C[C@@]2(C)[C@H]1CC[C@]2(O)C(=O)CO | inactive |
| Cc1c(C(=O)O)c(O)cc2c1C(=O)c1c(O)c([C@@H]3O[C@H](CO)[C@@H](O)[C@H](O)[C@H]3O)c(O)c(O)c1C2=O | inactive |
| CNC(=O)[C@H]1O[C@@H](n2cnc3c(NCc4cc(Cl)ccc4OCc4cc(C)no4)ncnc32)[C@H](O)[C@@H]1N | inactive |
| CCCCOC(=O)CCCCCCCCC(=O)OCCCC | inactive |
| CCCCCCCCCCCCCCCCCC(=O)O | inactive |
| CC=Cc1ccc(O)c(OC)c1 | inactive |

Experiment: Tanguay_ZF_120hpf_PIG_legacy: (Legacy) Oregon State University Tanguay Lab 120 Hour Post-fertilization zebrafish Assay for Pigmentation Malformation (AID 2283650)
Outline: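 Tropical 5D wild-type zebrafish embryos, dechorionated with pronase at 4 hpf, were exposed singly from 6 hpf to 120 hpf statically at 28C in sealed, dark plates with 0.64% DMSO; pigmentation scored present/absent by brightfield microscopy, fitted against DMSO.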

| SMILES | outcome |
| --- | --- |
| CCCCCCCCCCCCCCCC | inactive |
| Cc1ccc(C)c(O)c1C | inactive |
| CNCc1cc(F)ccc1Oc1ccc(Cl)c(Cl)c1 | inactive |
| Cc1ccc(C(C)C)c(O)c1 | inactive |
| NCC1(Cc2noc(=O)[nH]2)CCCCC1 | inactive |
| NS(=O)(=O)c1cc2c(cc1Cl)NCNS2(=O)=O | inactive |
| Oc1ccc2ccccc2c1N=Nc1ccccc1 | inactive |
| Nc1ccc(S(=O)(=O)c2ccc(N)cc2)cc1 | inactive |
| Nc1ccccc1N | inactive |
| Cc1cccc(C)c1O | inactive |
| CN[C@H]1CC[C@@H](c2ccc(Cl)c(Cl)c2)c2ccc(S(N)(=O)=O)cc21 | inactive |
| CC1=C(/C=C/C(C)=C/C=C/C(C)=C/CO)C(C)(C)CCC1 | inactive |
| CC(CO)OC(C)CO (configuration not stated) (tested in a mixture with another compound) | inactive |
| CCCCCCCCCCCCCO | inactive |
| COc1ccc(C)cc1N | inactive |
| c1cc(-c2ccncc2)ccn1 | inactive |
| Nc1ccc2c(c1)C(=O)c1ccccc1C2=O | inactive |
| C=CCOC(=O)c1ccccc1C(=O)OCC=C | inactive |
| CCCCCCCCCCCC(=O)OC | inactive |
| Cc1ccc(N(C)C)cc1 | inactive |
| Cc1c(C(=O)O)c(O)cc2c1C(=O)c1c(O)c([C@@H]3O[C@H](CO)[C@@H](O)[C@H](O)[C@H]3O)c(O)c(O)c1C2=O | inactive |
| CNC(=O)[C@H]1O[C@@H](n2cnc3c(NCc4cc(Cl)ccc4OCc4cc(C)no4)ncnc32)[C@H](O)[C@@H]1N | inactive |
| CCCCOC(=O)CCCCCCCCC(=O)OCCCC | inactive |
| CCCCCCCCCCCCCCCCCC(=O)O | inactive |
| CC=Cc1ccc(O)c(OC)c1 | inactive |

Experiment: Tanguay_ZF_120hpf_CIRC_legacy: (Legacy) Oregon State University Tanguay Lab 120 Hour Post-fertilization zebrafish Assay for Circulatory Malformation (AID 2283651)
Outline: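 Dechorionated wild-type 5D zebrafish embryos, one per well, statically exposed from 6 to 120 hpf at 28C with 0.64% DMSO; circulatory malformation scored present/absent by brightfield microscopy at 120 hpf, dead embryos excluded.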

| SMILES | outcome |
| --- | --- |
| CCCCCCCCCCCCCCCC | inactive |
| Cc1ccc(C)c(O)c1C | inactive |
| Cc1ccc(C(C)C)c(O)c1 | inactive |
| NCC1(Cc2noc(=O)[nH]2)CCCCC1 | inactive |
| NS(=O)(=O)c1cc2c(cc1Cl)NCNS2(=O)=O | inactive |
| Oc1ccc2ccccc2c1N=Nc1ccccc1 | inactive |
| Nc1ccc(S(=O)(=O)c2ccc(N)cc2)cc1 | inactive |
| Nc1ccccc1N | inactive |
| Cc1cccc(C)c1O | inactive |
| CN[C@H]1CC[C@@H](c2ccc(Cl)c(Cl)c2)c2ccc(S(N)(=O)=O)cc21 | inactive |
| CC1=C(/C=C/C(C)=C/C=C/C(C)=C/CO)C(C)(C)CCC1 | inactive |
| CCCCCCCCCCCCCO | inactive |
| COc1ccc(C)cc1N | inactive |
| c1cc(-c2ccncc2)ccn1 | inactive |
| Nc1ccc2c(c1)C(=O)c1ccccc1C2=O | inactive |
| NC(=O)Cn1c(=O)cc(CCN2CCN(c3nccc4sccc34)CC2)c2ccc(F)cc21 | inactive |
| C=CCOC(=O)c1ccccc1C(=O)OCC=C | inactive |
| CCCCCCCCCCCC(=O)OC | inactive |
| C[C@]12C=CC(=O)C=C1CC[C@@H]1[C@@H]2C(=O)C[C@@]2(C)[C@H]1CC[C@]2(O)C(=O)CO | inactive |
| Cc1ccc(N(C)C)cc1 | inactive |
| CNC(=O)[C@H]1O[C@@H](n2cnc3c(NCc4cc(Cl)ccc4OCc4cc(C)no4)ncnc32)[C@H](O)[C@@H]1N | inactive |
| CCCCOC(=O)CCCCCCCCC(=O)OCCCC | inactive |
